From ChEMBL document CHEMBL3988442, “University of Dundee, Small-Polar-MMV Screening Library” (2021)
For some assays here: Results with a measured potency or affinity are listed apart.

How the values were obtained:
Parameters in all cases: scale not given: direction of the effect not stated beside the values
[1] = target: Protein translocase subunit SecA (Escherichia coli (strain K12)) (UniProt P10408); assay: Assay to Identify E. coli SecA ATPase Inhibitors; format: functional; conditions: 30 µM
Sequence of Protein translocase subunit SecA (Escherichia coli (strain K12)) (P10408 whole entry): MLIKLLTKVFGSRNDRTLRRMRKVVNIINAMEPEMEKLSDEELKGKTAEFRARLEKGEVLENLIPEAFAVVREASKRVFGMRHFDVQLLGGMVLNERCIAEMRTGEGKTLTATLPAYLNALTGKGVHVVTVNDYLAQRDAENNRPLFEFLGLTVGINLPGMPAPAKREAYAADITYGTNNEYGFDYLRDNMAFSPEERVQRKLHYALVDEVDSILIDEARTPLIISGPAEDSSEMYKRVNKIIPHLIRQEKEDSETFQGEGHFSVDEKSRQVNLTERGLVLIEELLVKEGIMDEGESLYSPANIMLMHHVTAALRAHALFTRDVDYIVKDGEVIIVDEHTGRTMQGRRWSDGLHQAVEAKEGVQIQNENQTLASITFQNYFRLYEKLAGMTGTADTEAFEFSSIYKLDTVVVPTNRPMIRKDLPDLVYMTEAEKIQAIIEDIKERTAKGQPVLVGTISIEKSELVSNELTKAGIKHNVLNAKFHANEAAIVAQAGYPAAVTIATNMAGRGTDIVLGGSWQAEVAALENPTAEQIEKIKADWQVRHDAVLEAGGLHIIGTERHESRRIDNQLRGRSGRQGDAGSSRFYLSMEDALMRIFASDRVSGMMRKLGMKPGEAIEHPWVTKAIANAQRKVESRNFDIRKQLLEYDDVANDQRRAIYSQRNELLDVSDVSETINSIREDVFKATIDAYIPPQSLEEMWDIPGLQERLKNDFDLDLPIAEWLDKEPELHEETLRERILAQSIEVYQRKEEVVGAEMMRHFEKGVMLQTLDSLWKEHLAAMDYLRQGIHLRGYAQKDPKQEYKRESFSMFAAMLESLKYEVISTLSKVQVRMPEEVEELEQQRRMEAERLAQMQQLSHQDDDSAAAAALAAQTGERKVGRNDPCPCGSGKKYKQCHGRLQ

[2] = target: T1, Ubiquitin-activating enzyme e1, putative (Leishmania donovani (strain BPK282A1)) (UniProt E9BSI1); assay: Leishmania donovani Ubiquitin Activating Enzyme (LdE1); format: functional; conditions: 30 µM
T1 sequence (whole entry): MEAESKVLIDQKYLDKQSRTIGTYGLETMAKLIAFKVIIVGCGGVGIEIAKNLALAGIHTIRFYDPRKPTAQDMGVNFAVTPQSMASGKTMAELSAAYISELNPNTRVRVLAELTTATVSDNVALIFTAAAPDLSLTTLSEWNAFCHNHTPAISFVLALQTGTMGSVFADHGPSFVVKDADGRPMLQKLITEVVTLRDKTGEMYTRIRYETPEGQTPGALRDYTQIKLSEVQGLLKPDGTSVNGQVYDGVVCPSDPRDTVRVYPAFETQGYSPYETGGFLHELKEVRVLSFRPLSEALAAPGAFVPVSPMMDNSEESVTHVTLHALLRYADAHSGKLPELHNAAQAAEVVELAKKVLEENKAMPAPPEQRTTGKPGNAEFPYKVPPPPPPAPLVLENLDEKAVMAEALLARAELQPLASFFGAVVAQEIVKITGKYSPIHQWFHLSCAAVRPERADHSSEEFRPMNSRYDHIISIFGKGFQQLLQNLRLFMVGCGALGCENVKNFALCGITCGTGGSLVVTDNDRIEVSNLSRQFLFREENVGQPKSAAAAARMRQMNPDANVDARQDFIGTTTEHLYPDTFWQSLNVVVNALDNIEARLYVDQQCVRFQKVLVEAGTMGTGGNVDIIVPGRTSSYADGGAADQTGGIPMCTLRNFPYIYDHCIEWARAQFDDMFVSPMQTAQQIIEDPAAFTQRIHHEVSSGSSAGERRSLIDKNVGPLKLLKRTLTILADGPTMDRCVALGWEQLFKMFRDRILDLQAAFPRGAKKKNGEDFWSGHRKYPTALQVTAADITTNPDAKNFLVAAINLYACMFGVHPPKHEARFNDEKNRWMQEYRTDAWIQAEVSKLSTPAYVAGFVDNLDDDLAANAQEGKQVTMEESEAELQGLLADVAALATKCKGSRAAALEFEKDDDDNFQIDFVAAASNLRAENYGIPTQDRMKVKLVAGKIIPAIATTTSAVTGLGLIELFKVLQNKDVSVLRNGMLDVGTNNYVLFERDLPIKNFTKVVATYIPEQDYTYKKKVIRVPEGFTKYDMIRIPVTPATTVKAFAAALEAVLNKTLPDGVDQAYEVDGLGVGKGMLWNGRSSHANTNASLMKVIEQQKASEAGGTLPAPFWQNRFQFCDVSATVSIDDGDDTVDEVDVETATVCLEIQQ

[3] = target: AMP-activated protein kinase, AMPK (Homo sapiens) (UniProt P54646+O43741+P54619+Q9UGJ0+Q9Y478+Q13131+Q9UGI9); assay: AMP-dependent Kinase enzyme assay. An in vitro enzyme assay that detects ADP turnover that is directly proportional to AMPK activity. This uses naive AMPK that is activated during the assay with MK-8722; format: functional; conditions: 30 µM
[4] = target: Sialic acid-binding Ig-like lectin 9 (Homo sapiens) (UniProt Q9Y336); assay: Hs-Siglec9 ALPHAscreen SOP 20170721; conditions: 10 µM
Sequence of Sialic acid-binding Ig-like lectin 9 (Homo sapiens) (Q9Y336 whole entry): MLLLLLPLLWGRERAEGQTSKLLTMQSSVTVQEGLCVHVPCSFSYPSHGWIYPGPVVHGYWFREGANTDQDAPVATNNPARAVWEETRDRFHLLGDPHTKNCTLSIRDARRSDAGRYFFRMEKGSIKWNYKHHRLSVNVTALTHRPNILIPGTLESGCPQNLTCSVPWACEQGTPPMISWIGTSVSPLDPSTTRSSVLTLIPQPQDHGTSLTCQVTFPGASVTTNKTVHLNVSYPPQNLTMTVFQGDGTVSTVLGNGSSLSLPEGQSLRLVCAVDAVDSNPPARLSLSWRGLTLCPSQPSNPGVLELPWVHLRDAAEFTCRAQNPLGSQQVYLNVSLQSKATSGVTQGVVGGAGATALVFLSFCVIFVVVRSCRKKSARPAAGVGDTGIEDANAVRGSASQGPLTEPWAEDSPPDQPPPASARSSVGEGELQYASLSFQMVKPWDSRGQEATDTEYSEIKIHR

Trypanosoma cruzi = assay: Trypanosoma cruzi phosphomannomutase and mannose-1-phosphate guanylyltransferase assay; format: functional; conditions: 10 µM
[5] = target: T2, Arginase-2, mitochondrial (Homo sapiens) (UniProt P78540); assay: in vitro enzyme assay to detect the production of urea directly proportional to the activity of Arginase II; format: functional; conditions: 33.3 µM; note: in the data most compounds retested in dose-response had high values
T2 sequence (whole entry): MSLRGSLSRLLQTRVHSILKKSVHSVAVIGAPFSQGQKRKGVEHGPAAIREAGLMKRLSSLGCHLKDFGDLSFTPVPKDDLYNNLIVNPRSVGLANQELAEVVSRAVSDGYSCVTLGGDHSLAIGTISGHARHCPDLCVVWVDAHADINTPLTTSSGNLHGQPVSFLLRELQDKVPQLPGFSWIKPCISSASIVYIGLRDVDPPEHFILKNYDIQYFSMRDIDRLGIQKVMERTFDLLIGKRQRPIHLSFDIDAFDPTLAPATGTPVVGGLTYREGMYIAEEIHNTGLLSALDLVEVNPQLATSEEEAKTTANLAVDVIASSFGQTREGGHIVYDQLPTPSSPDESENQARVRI

[6] = target: T3, Proteasome subunit beta (Trypanosoma cruzi) (UniProt O96673); assay: Trypanosoma cruzi proteasome chymotrypsin-like activity (TcProtChymo) assay.; note: in the data most compounds retested in dose-response had high values; format: functional; conditions: 9.37 µM
T3 sequence (whole entry): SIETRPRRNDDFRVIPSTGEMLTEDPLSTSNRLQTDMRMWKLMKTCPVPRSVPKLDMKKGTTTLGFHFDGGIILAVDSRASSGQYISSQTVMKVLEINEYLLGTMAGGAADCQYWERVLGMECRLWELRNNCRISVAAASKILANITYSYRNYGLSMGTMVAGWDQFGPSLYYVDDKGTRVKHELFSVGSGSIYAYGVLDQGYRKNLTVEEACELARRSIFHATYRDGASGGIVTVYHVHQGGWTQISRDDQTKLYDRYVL

Homo sapiens = organism: Homo sapiens; assay: To identify inhibition of the IFN signalling (Jak-Stat) pathway via expression of an eGFP reporter gene under the control of an IFN-stimulated response element (ISRE) containing MxA promoter.; format: functional; conditions: 30 µM
[7] = target: T4, Tyrosyl-tRNA synthetase, putative (Trypanosoma cruzi (strain CL Brener)) (UniProt Q4DSP6); assay: Trypanosoma cruzi tyrosyl tRNA synthetase (TcYRS) _High Tyrosine SOP; format: functional; conditions: 30 µM; note: in the data most compounds retested in dose-response had high values
T4 sequence (whole entry): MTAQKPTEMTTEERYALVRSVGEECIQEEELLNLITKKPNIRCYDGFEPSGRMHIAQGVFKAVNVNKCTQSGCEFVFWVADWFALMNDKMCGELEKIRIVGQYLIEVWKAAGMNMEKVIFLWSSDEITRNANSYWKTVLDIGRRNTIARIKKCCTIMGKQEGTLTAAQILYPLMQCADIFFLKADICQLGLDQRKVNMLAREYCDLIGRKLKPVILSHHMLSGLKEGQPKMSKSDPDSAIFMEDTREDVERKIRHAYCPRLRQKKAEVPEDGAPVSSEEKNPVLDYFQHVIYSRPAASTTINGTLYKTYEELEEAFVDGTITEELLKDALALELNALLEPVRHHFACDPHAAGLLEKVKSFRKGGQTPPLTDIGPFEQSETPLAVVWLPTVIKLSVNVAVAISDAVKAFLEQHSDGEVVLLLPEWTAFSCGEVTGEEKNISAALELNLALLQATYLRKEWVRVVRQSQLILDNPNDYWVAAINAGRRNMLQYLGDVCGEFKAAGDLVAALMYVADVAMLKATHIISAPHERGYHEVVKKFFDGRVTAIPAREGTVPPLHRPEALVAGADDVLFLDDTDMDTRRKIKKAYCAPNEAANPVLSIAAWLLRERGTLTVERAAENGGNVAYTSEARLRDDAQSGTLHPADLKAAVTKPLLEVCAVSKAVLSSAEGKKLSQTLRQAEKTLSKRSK

[8] = target: T4, Tyrosyl-tRNA synthetase, putative (Trypanosoma cruzi (strain CL Brener)); assay: Trypanosoma cruzi tyrosyl tRNA synthetase (TcYRS) SOP; format: functional; conditions: 30 µM
[9] = target: Chromo domain-containing protein 1 (Saccharomyces cerevisiae (strain ATCC 204508 / S288c) (Baker's yeast)) (UniProt P32657); assay: ScCHD-1 Enzyme Inhibition Assay; format: functional; conditions: 30 µM; note: in the data most compounds retested in dose-response had high values
Sequence of Chromo domain-containing protein 1 (Saccharomyces cerevisiae (strain ATCC 204508 / S288c) (Baker's yeast)) (P32657 whole entry, the tested form may be a part): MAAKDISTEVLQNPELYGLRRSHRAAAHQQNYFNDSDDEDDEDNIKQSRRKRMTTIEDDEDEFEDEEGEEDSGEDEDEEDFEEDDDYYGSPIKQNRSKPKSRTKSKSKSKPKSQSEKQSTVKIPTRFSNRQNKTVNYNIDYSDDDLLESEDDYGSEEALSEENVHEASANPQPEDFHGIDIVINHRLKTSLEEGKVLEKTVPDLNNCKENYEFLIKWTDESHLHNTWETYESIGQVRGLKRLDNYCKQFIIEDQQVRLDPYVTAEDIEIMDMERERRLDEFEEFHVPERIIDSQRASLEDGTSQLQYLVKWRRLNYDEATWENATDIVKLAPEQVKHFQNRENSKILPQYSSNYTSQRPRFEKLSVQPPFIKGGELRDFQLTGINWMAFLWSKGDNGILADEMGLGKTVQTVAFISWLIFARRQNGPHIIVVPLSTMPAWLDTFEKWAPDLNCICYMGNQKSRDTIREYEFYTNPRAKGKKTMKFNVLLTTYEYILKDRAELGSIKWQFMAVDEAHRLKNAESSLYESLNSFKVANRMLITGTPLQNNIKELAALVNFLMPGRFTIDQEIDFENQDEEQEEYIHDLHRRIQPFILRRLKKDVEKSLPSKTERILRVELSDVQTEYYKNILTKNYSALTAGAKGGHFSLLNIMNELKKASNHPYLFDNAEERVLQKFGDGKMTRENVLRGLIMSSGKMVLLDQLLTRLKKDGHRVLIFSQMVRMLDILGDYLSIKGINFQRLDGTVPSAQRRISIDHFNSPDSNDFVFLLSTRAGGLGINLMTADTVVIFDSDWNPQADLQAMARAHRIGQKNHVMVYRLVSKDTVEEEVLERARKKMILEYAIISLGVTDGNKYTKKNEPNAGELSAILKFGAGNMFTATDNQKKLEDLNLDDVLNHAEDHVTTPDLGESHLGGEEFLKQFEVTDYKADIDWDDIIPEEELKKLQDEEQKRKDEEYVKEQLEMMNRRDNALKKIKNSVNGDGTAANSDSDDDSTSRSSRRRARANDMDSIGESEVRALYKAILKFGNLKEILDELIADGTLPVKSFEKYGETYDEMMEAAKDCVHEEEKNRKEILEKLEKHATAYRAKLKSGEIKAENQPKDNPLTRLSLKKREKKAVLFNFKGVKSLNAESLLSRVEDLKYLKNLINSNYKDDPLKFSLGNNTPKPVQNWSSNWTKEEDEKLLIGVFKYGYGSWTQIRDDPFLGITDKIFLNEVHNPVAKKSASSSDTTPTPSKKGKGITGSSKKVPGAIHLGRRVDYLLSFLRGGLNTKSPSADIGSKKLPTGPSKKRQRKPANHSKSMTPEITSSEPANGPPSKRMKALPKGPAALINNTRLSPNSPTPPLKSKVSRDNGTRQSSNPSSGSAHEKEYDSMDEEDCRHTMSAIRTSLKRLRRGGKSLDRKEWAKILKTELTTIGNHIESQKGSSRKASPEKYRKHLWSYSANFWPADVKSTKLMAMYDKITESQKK

SMILES | Percent Effect [1] [%] | Percent Effect [2] [%] | Percent Effect [3] [%] | Percent Effect [4] [%] | Percent Effect (Trypanosoma cruzi) [%] | Percent Effect [5] [%] | Percent Effect [6] [%] | Percent Effect (Homo sapiens) [%] | Percent Effect [7] [%] | Percent Effect [8] [%] | Percent Effect [9] [%]
Cc1nnsc1C(=O)N1CCC2(CC1)c1nc[nH]c1CCN2CC(C)C | -4.82 | 5.33 | -0.152 | -8.33 | -1.46 | -2.08 | 12.4 | -1.57 | 1.64 | 6.17 | -5.05
O=C(Nc1ccc(CCN2CCC(O)CC2)cc1)Nc1cccnc1 | -1.45 | 5.41 | -3.72 | 8.33 | -1.54 | -1.91 | 18.4 | 8.03 | 6.88 | 4.88 | -3.57
COc1ccccc1C(O)CNCc1c(C(C)C)nn(C)c1N(C)C (stereo unspecified) | -5.07 | 15.6 | -1.45 | 1.4 | 1.31 | 1.07 | 4.9 | -5.4 | 11.7 | 14.6 | -10.1
CN1CC(=O)N(c2ccsc2)CC12CCN(S(C)(=O)=O)C2 (stereo unspecified) | -4.15 | 0 | -4.23 | -4.81 | 6.84 | -2.5 | 20 | -12.5 | 3.96 | 11 | -0.42
CCn1cnnc1CNC(=O)CCC(=O)c1ccc2c(c1)OCCO2 | -8.9 | 16.2 | -8.33 | 6.97 | 6.7 | -10 | 15.3 | 11.5 | 10.3 | 23.5 | -8.22
CCc1nc(CCNC(=O)NC2CC2)sc1C | -5.62 | 0 | -1.43 | -3.96 | 0 | 1.67 | 9.89 | 5.25 | 6.93 | -1.22 | -6.36
Cc1noc([C@@H]2CCCN2C(=O)C2CCN(C(=O)C3CCC3)CC2)n1 | -2.73 | 5.48 | 27.2 | -1.91 | -6.27 | 0.909 | 11.7 | 27.9 | 0 | 5 | 98.2
Cc1cc(C)n(-c2cncc(NCCNC(=O)C(C)C)n2)n1 | -6.42 | 8.11 | -5.29 | -1.97 | -3.03 | 0.248 | 10.4 | -9.83 | 4.3 | 6.17 | -5.51
CCc1nnsc1C(=O)N1CCCN(Cc2cnn(C)c2)CC1 | -0.656 | -2.6 | -0.0421 | -5.43 | 7.74 | -0.21 | -1.05 | -10.1 | 0.952 | 2.35 | -0.342
Cc1c[nH]c(CN(C)C(=O)C2CC(=O)N(Cc3ccncc3)C2)n1 (stereo unspecified) | -3.45 | 5.41 | -2.63 | -5.87 | -5.77 | -1.24 | 8.33 | 0.971 | -1.07 | 1.24 | -4.02
COCCCN1CCCN(C(C)c2nc(C3CC3)no2)CC1 (stereo unspecified) | -1.91 | 8.11 | -3.11 | 15.8 | 4.74 | -13.5 | 6.46 | -3.07 | 4.95 | 15.8 | -1.39
O=C(NCCn1ccc(-c2ccncc2)n1)c1ccncc1 | -1.85 | 5.48 | -0.372 | 8.72 | 1.57 | -0.455 | 9.58 | 2.43 | 2.15 | 2.5 | -2.37
Cn1c(C(F)(F)F)nn(CCNC(=O)NCc2ccccc2)c1=O | -6.75 | 0 | -5.98 | 26.1 | 7.25 | 15 | 1.6 | 8.74 | 4.3 | 12.5 | -7.03
O=C(COc1coc(CN2CCCCC2)cc1=O)Nc1ccccc1Cl | -4.47 | 4 | 6.82 | 3.14 | -2.16 | -8.28 | 12.2 | -3.22 | 10.6 | 12.8 | 0.706
COc1ccc(-c2noc(CNC(C)Cn3cccn3)n2)c(OC)c1 (stereo unspecified) | -5.86 | 31.6 | -3.12 | -7.44 | 2.15 | -2.52 | 9.9 | 17.3 | 5.42 | 25.9 | -11.8
CCc1nc(CC(=O)Nc2cnn(CC3CCCO3)c2)cs1 (stereo unspecified) | -2.62 | 8.11 | -12.1 | -2.05 | -0.965 | -1.43 | 7.59 | 0.276 | -4.76 | -2.44 | -1.6
